# MITF inh – human MITF inhibition, primary screen; O75030; AlphaScreen MITF homodimerization, bead proximity signal; inhibition, % at 2.6 µM; actives 0.91% (n = 650,000); AID 1259374; in the data active = inhibition above about 50%;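 also: 0% = vehicle wells with protein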
# GPR151 activ – human GPR151 activation; PathHunter beta-arrestin GPR151 cells, luminescence; activation, % at 11.2 µM; actives 1% (n = 650,000); in the data active = activation above about 4.9%;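 also: 0% = median of compound wells and 100% = cells with positive control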
# Target sequence (Q8TDV0 whole entry, looked up): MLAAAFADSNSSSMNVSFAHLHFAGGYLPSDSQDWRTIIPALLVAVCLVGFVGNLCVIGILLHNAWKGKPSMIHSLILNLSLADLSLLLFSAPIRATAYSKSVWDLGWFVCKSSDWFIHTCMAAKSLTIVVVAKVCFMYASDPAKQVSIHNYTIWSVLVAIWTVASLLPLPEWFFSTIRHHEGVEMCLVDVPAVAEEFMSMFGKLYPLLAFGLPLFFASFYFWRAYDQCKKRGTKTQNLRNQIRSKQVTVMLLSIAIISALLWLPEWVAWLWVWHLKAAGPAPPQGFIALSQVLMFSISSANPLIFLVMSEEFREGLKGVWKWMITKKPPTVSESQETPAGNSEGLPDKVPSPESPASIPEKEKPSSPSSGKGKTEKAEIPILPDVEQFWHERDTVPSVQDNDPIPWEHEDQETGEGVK
# TEAD-YAP block – TEAD-YAP interaction inhibition; HEK-TIYL cells, TEAD-Gal4/YAP UAS-luciferase luminescence; inhibition, % at 9.12 µM; actives 1.4% (n = 640,000); AID 1259422; in the data active = inhibition above about 32%;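 also: 0% = median of test compound wells and 100% = reference inhibitor wells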
# FBW7 act – activators of human E3 ligase FBW7. normalized activity (activation), % at 26.1 µM. Q969H0. AID 1259310. actives 0.13% (n = 650,000). AlphaScreen FBW7–phospho-cyclin E peptide binding, activator screen; in the data active = normalized activity above about 1.9%;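 also: purified mutant Fbw7 with reduced substrate affinity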
# MITF inh conf – confirmation of human MITF inhibitors; shares compounds with MITF inh; AlphaScreen MITF homodimerization, biotin/His-MITF beads; inhibition, % at 2.6 µM; actives 16% (n = 4,700);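 active = inhibition above a cutoff derived from the DMSO control wells, cut at about 28% in these data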;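 also: 0% = MITF dimer wells with DMSO only; inhibitors lower the bead chemiluminescence by keeping MITF from dimerizing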
# AlphaScreen DR – counter-screen: compounds optically interfering with AlphaScreen; shares compounds with MITF inh; AlphaScreen optical interference counterscreen, cell-free; IC50, µM; actives 6% (n = 480); AID 1259373; call rule not given here
# AS interf ctr – optically interferes with AlphaScreen signal. shares compounds with MITF inh. inhibition, % at 2.6 µM. actives 7.6% (n = 4,700). AID 1259376. LysRS AlphaScreen counterscreen, signal interference, triplicate;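 active = inhibition above a cutoff derived from the DMSO control wells, cut at about 30% in these data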
# * hit, by the source's call; x = not tested or not shown. A selection: hits, their analogues and other compounds. The true share with any hit is near 3.5%.
SMILES,MITF inh,GPR151 activ,TEAD-YAP block,FBW7 act,MITF inh conf,AS interf ctr,others
Cc1nc(N2CCCCC2)c2ccsc2n1,92*,2,-1,0,1,-4,
COCc1c(C(=O)N/N=C\c2ccc(O)c(OC)c2)nnn1-c1nonc1N,9,0,10,0,x,x,
CC(CNC(=O)CCc1ccccc1)NC(=O)CCc1ccccc1 (stereo unspecified),13,3,2,0,x,x,
CCOC(=O)c1c(NC(=O)C(F)(F)F)sc(C(=O)Nc2ccccc2)c1C,55*,-4,29,0,0,1,
COC(=O)Cc1[nH]nc2c1C1(C(=O)Nc3ccccc31)C(C#N)=C(N)O2 (stereo unspecified),66*,0,-6,0,11,-2,
O=C(CCC(=O)N/N=C/c1ccc(O)cc1O)N/N=C\c1ccc(O)cc1O,26,1,6,-1,x,x,
COc1ccccc1CN1CCN(S(=O)(=O)c2ccccc2[N+](=O)[O-])CC1,48,0,-4,0,x,x,
COc1ccc(N2Cc3ccc(C(=O)N/N=C/c4ccco4)cc3C2)cc1,23,0,-21,1,x,x,
COc1ccc(N2CCN(c3ncnc4c3cnn4C)CC2)cc1,0,0,-4,0,x,x,
N#Cc1ccccc1S(=O)(=O)N1CCN(CC(O)COc2ccccc2F)CC1 (stereo unspecified),51*,-1,4,0,7,7,
c1ccc(CN2CCN(C3CCCCCC3)CC2)nc1,67*,-1,4,0,-9,15,
CCN1CCc2c(sc(NC(=S)NC(=O)/C=C/c3ccco3)c2C(N)=O)C1,78*,1,-14,0,79*,3,AlphaScreen DR=>6.5
Cc1ccc(-n2ncc(C#N)c2/N=C/N2CCN(C)CC2)cc1,56*,2,-5,0,2,12,
Cc1cccc(NC(=O)/C(C#N)=C\c2ccco2)c1,8,1,-62,0,x,x,
CC(=O)Oc1ccccc1N1C(=O)c2ccc(Oc3cccc(N)c3)cc2C1=O,54*,-1,-6,0,70*,2,AlphaScreen DR=>6.5
O=S(=O)(NCC(c1cccs1)S(=O)(=O)c1ccccc1)c1cccs1 (stereo unspecified),-2,-1,2,0,x,x,
Cc1ccc2ccc(C(Nc3ccccn3)c3ccc(N(C)C)cc3)c(O)c2n1 (stereo unspecified),14,0,6,0,x,x,
C[C@@H]1NC(=O)[C@H]2CN(C(=O)NCc3ccccc3)CCN2C1=O,71*,0,-2,0,75*,-11,AlphaScreen DR=>6.5
O=[N+]([O-])c1ccc(C2NN=C(Cc3ccccc3)S2)cc1 (stereo unspecified),-7,-1,-43,0,x,x,
COc1cc(Nc2ccc(NC(=O)c3cccc(F)c3)cc2)nc(C)n1,57*,1,15,0,-5,-6,
CN(CC(=O)Nc1cccc(F)c1)CC(=O)Nc1ccc2c(c1)OC(F)(F)O2,-7,-2,14,1,x,x,
COc1ccc(CCNC(=O)c2ccc3c(c2)ncn3-c2ccc(C)cc2C)cc1OC,11,0,15,0,x,x,
CN(C)S(=O)(=O)CC12CCC(CC1=O)C2(C)C (stereo unspecified),-6,0,14,0,x,x,
CCN(C(=O)C1COc2ccccc2O1)C12CC3CC(CC(C3)C1)C2 (stereo unspecified),61*,-2,5,0,71*,1,AlphaScreen DR=>6.8
Cc1cccc(-c2ocnc2C(=O)NCc2ccc3c(c2)OCO3)c1,-7,-1,-4,0,x,x,
SMILES,MITF inh,GPR151 activ,TEAD-YAP block,FBW7 act,MITF inh conf,AS interf ctr,others
Cc1cc(NC2CCN(Cc3ccccc3)CC2)nc(Nc2ccc(N3CCOCC3)cc2)n1,19,1,-12,0,x,x,
C[C@@H](OCc1ccccc1)[C@@H]1NC(=O)[C@H]2CN(C(=O)NCc3ccccc3)CCN2C1=O,76*,-1,10,0,71*,-13,AlphaScreen DR=>6.5
Brc1ccccc1OCCCCN1CCNCC1,51*,0,-7,0,-9,-6,
N=C1S/C(=C\c2ccc(-c3cccc(Cl)c3)o2)C(=O)N1c1ccc(OC(F)(F)F)cc1,-18,1,-2,0,x,x,
Cc1ccc(C(C)C)c(OCC#CCN2CCOCC2)c1,55*,-1,-10,0,4,14,
COc1ccc(CSCC(=O)N/N=C(\C)c2ccc(Cl)cc2)cc1,6,0,-3,0,x,x,
Cc1ccc(-c2csc(NC(=O)c3ccccc3NS(=O)(=O)c3ccc(C)cc3)n2)cc1,8,1,23,0,x,x,
OC(CNC1CCCC1)COCc1ccccc1Cl (stereo unspecified),26,0,5,0,x,x,
O=[N+]([O-])c1cccc(N(CC2CO2)S(=O)(=O)c2ccccc2)c1 (stereo unspecified),51*,0,-3,0,-1,-9,
COc1ccc(N2CSC3=C(C#N)C(c4ccccc4OC)CC(=O)N3C2)cc1 (stereo unspecified),7,1,-26,0,x,x,
O=C(CCCCC1SCC2NC(=O)NC21)NC1(c2ccc(F)cc2)CCCC1 (stereo unspecified),109*,1,-13,-1,88*,15,AlphaScreen DR=4.3*
COC(=O)Cc1c(C)c2ccc(OCC(N)=O)c(C)c2oc1=O,73*,-1,-2,0,12,10,
COc1ccc(CN2CCN(CCCc3ccccc3)CC2)cc1OC,59*,1,6,0,12,15,
COc1cc(OC)cc(C(=O)N2CCN(Cc3ccccc3OC)CC2)c1,61*,-1,3,0,5,-1,
COC(=O)Cc1c(C)c2c(OCC(=O)c3cccc([N+](=O)[O-])c3)cc(C)cc2oc1=O,-3,3,-11,0,x,x,
CC(C)(C)n1nnnc1C(c1ccc2ncccc2c1)N1CCOCC1 (stereo unspecified),54*,0,-28,0,9,5,
COc1ccc2cc(/C=N/Nc3ccc(S(=O)(=O)O)cc3)ccc2c1,66*,0,3,0,19,-2,
COc1ccc(S(=O)(=O)N(CC(=O)N2CCOCC2)Cc2ccccc2)cc1C,-24,1,4,0,x,x,
CC1CCN(Cc2csc(N)n2)CC1,53*,4,5,0,16,13,
COc1cccc(CN(CCCN2CCCC2)C(=O)Nc2ccc(-c3cn[nH]c3)cc2OCCCO)c1,8,-1,-5,0,x,x,
COc1cc(CN2CCN(CC3CC4C=CC3C4)CC2)cc(OC)c1O (stereo unspecified),66*,-1,-8,0,9,27,
Cc1ccc(OCCn2cncn2)c([N+](=O)[O-])c1,-27,0,-3,0,x,x,
O=C(c1ccc(F)cc1)N1CCN(Cc2cccc(Br)c2)CC1,58*,-1,9,0,-7,-6,
OC(CNCC(c1ccco1)N1CCCC1)COCc1ccccc1Cl (stereo unspecified),61*,0,12,0,-11,1,
O=C(CNC1CCCCC1)Nc1ccc(CN2CCCCC2)cc1,74*,1,-7,0,6,18,
CC(=O)c1ccc(S(=O)(=O)N(C)Cc2c(Cl)cccc2Cl)cc1,-2,1,6,0,x,x,
Cc1ccc(CNc2nc(CN(C)C3CCOC3)nc3ccccc23)cc1 (stereo unspecified),10,-1,11,0,x,x,
CCOC1(OCC)N=C(N)C2(C#N)C(c3ccc(NC(C)=O)cc3)C12C#N (stereo unspecified),55*,-1,-1,0,4,2,
